Inconclusive results are not listed. Calls of active or inactive are those of the source. Unless noted, the call rests on the fitted dose curve; in most records, active means well fitted curve in the direction sought with a large enough effect in the repeat runs; inconclusive means weak or mixed curves; inactive means no such curve, though single readings can be large; an effect the other way counts as inactive or inconclusive.
Assays:
[1] = qHTS assay to identify small molecule agonists of the sonic hedgehog signaling (Shh) pathway - cell viability counter screen (AID 1259366); further: nearly all actives have a fitted effect of over 50% in size
Outline: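 NIH/3T3-derived 3T3 Gli1-Luc cells (stable Gli1-responsive firefly luciferase reporter) were seeded, rested 4 hr at 37 C/5% CO2, then exposed to compounds in DMSO for 24 hr; viability was read by CellTiter-Fluor fluorescence in the same wells.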

[2] = qHTS assay to identify small molecule agonists of the sonic hedgehog signaling (Shh) pathway (AID 1259368; calls by dose curve; further: series mostly up to about 92 µM; nearly all actives have a fitted effect of over 15% in size)
Outline: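 3T3Gli1-Luc (NIH/3T3 clone, stable Gli1-Luc); 4 hr pre-incubation, then cpd in DMSO 24 hr, 37 C/5% CO2; luciferase reagent 30 min RT; luminescence.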

[3] = qHTS assay to identify small molecule antagonists of the sonic hedgehog signaling (Shh) pathway (AID 1259369; calls by dose curve; further: nearly all actives have a fitted effect of over 45% in size)
Outline: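 3T3Gli1-Luc, conditioned-medium-stimulated, 24hr cpd, 37C/5% CO2; Gli1-driven firefly Luc luminescence after 30min RT with luciferase reagent. Cells plated 4hr before cpd.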

[4] = target: Estrogen receptor beta (Homo sapiens) (UniProt Q92731); assay: qHTS assay to identify small molecule agonists of the estrogen receptor beta (ER-beta) signaling pathway (AID 1259377; active means well fitted activation curve with a large enough effect in the signal ratio in the repeat runs, not every such curve was filed as active; the % refers to the signal ratio)
Outline: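 ER-beta-UAS-bla HEK293T (GripTite) cells carrying a UAS-driven beta-lactamase reporter, in medium with 2% charcoal-stripped FBS, were exposed to compounds for 16 hr at 37C; LiveBLAzer B/G FRET substrate was then added and fluorescence read after 2 hours at room temperature.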

[5] = target: Estrogen receptor beta (Homo sapiens) (UniProt Q92731); assay: qHTS assay to identify small molecule antagonists of the estrogen receptor beta (ER-beta) signaling pathway (AID 1259378; active means well fitted inhibition curve with a large enough effect in the signal ratio in the repeat runs, not every such curve was filed as active; the % refers to the signal ratio)
Outline: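 Antagonist mode: compounds added to beta-lactamase reporter HEK293T ER-beta-UAS cells stimulated with E2 (1nM final), 16 hr at 37C. LiveBLAzer B/G FRET substrate, 2 hours room temperature, fluorescence read-out.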

[6] = qHTS assay to identify small molecule agonists of the androgen receptor (AR) signaling pathway in the presence of an antagonist - cell viability counter screen (AID 1259379);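 further: MDA-kb2 human breast cancer cells carrying an MMTV luciferase reporter; series mostly up to about 92 µM; nearly all actives have a fitted effect of over 25% in size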
Outline: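 Cells: MDA-kb2 (MMTV-luc, AR and GR elements), 3,000/well, 5 hr settle. Added: nilutamide 3.0uM final, then compounds (15 conc.). Incubation: 16 hr, 37C, no CO2. Read-out: CellTiter-Fluor, 1 hr, fluorescence.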

[7] = qHTS assay to identify small molecule agonists of the estrogen receptor beta (ER-beta) signaling pathway - cell viability counter screen (AID 1259380); further: nearly all actives have a fitted effect of over 30% in size
Outline: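 HEK293T ER-beta-UAS-bla; 2% CS-FBS; 6 hr pre-plate, 16 hr cpd at 37C/5% CO2; LiveBLAzer read first, then CellTiter-Glo 30 min RT, luminescence.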

[8] = qHTS assay to identify small molecule antagonists of the estrogen receptor beta (ER-beta) signaling pathway - cell viability counter screen (AID 1259382); further: series mostly up to about 92 µM; nearly all actives have a fitted effect of over 55% in size
Outline: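 Cells: ER-beta-UAS-bla HEK293T, 2,000/well, 2% CS-FBS, 6 hr settle. Cpd + E2 (1nM final), 16 hr, 37C/5% CO2. Bla FRET substrate 2 hr RT, then CellTiter-Glo 30 min RT, luminescence.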

[9] = target: Estrogen receptor (Homo sapiens) (UniProt P03372); assay: qHTS assay to identify small molecule agonists of the estrogen receptor alpha (ER-alpha) signaling pathway in the presence of an antagonist (AID 1259383; calls by dose curve; further: top concentration of the series differs between compounds; nearly all actives have a fitted effect of over 15% in size)
Outline: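 VM7Luc4E2, endog. ER-alpha + 4×ERE-luc; charcoal-stripped FBS, phenol red-free, 5 d; 24hr plating; +10.0nM ICI-182,780 (final); cpds 15 conc, 22hr, 37C/5% CO2; ONE-Glo luminescence.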

[10] = target: Progesterone receptor (Homo sapiens) (UniProt P06401); assay: qHTS assay to identify small molecule agonists of the progesterone receptor (PR) signaling pathway (AID 1346784; calls by dose curve; further: nearly all actives have a fitted effect of over 30% in size; further: potency means the concentration at half of the fitted maximal effect)
Outline: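 PR-UAS-bla HEK 293T cells carrying a UAS-driven beta-lactamase reporter were seeded in medium with 2% charcoal-stripped FBS, preincubated 6 hr at 37C, then exposed to compounds in DMSO for 16 hr; agonism was read by LiveBLAzer B/G FRET fluorescence.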

[11] = qHTS assay to identify small molecule antagonists of the progesterone receptor (PR) signaling pathway - cell viability counter screen (AID 1346798); further: series mostly up to about 92 µM; nearly all actives have a fitted effect of over 50% in size
Outline: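 PR-UAS-bla HEK293T cells in medium with 2% charcoal-stripped FBS were treated with compounds plus R5020 for 16 hr at 37C. Cell viability was then read by CellTiter-Glo luminescence after 30 min at room temperature in the same wells.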

[12] = qHTS assay to identify small molecule agonists of the progesterone receptor (PR) signaling pathway - cell viability counter screen (AID 1346799; calls by dose curve; further: nearly all actives have a fitted effect of over 45% in size)
Outline: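 PR-UAS-bla HEK293T cells, 3,000 per well in medium with 2% charcoal-stripped FBS, were preincubated 6 hr at 37C, then exposed to compounds for 16 hr; viability was read as CellTiter-Glo luminescence after 30 min at room temperature.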

[13] = qHTS assay to identify small molecule antagonists of the TGF-beta/Smad signaling pathway - cell viability counter screen (AID 1346824); further: nearly all actives have a fitted effect of over 50% in size
Outline: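 Cytotoxicity counter-screen run in the same wells as the beta-lactamase Smad reporter read: CellTiter-Glo luminescence after 30 min at room temperature. HEK 293T SBE-bla cells had 5 hr compound exposure at 37 C with TGF-beta1 (0.25 ng/mL stock).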

[14] = qHTS assay to identify small molecule agonists of the TGF-beta/Smad signaling pathway - cell viability counter screen (AID 1346829); further: top concentration of the series differs between compounds; nearly all actives have a fitted effect of over 45% in size
Outline: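 In parallel with the Smad reporter read, viability of HEK 293T cells stably carrying SBE-bla is quantified by ATP luminescence following 5 hr compound treatment.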

[15] = qHTS assay to identify small molecule antagonists of the sonic hedgehog signaling (Shh) pathway - cell viability counter screen (AID 1259367); further: nearly all actives have a fitted effect of over 55% in size
Outline: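 Cells: 3T3 Gli1-Luc, 2,000/well, 4 hr pre-incubation. Compounds in DMSO, then conditioned medium. Incubation 24 hr, 37C, 5% CO2. CellTiter-Fluor at 23 hr, 1 hr, fluorescence.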

[16] = qHTS assay to identify small molecule agonists or antagonists of the thyroid stimulating hormone receptor (TSHR) signaling pathway - wild type cell line counter screen (AID 1259384; calls by dose curve)
Outline: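 Counter screen in untransfected Hek293: compounds (15-point titration, triplicate) plus phosphodiesterase inhibitor Ro20-1724 added after 18 h plating; 30 min RT. Intracellular cAMP via competitive d2/cryptate immunoassay, 1 h incubation.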

[17] = target: Thyrotropin receptor (Homo sapiens) (UniProt P16473); assay: qHTS assay to identify small molecule antagonists of the thyroid stimulating hormone receptor (TSHR) signaling pathway (AID 1259385; calls by dose curve; further: nearly all actives have a fitted effect of over 20% in size)
Outline: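 Antagonist mode: compound-treated TSHR-expressing HEK293 cells were stimulated with 1.5 ng/mL TSH (final) in presence of Ro20-1724 for 30 min at RT. HTRF cAMP detection after 1 h; each compound tested at 15 concentrations, triplicate.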

[18] = qHTS assay to identify small molecule agonists of the estrogen receptor alpha (ER-alpha) signaling pathway in the presence of an antagonist - cell viability counter screen (AID 1259386);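 further: series mostly up to about 92 µM; cells exposed to compounds for 22 h at 37 °C before the viability read; nearly all actives have a fitted effect of over 30% in size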
Outline: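 VM7Luc4E2, stripped-serum pre-culture 5 d; 24hr plating; +ICI-182,780 10.0nM final; cpds 15 conc, 22hr, 37C/5% CO2; CellTiter-Fluor added at 21hr, fluorescence 1hr later.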

[19] = target: Progesterone receptor (Homo sapiens) (UniProt P06401); assay: qHTS assay to identify small molecule antagonists of the progesterone receptor (PR) signaling pathway (AID 1346795; active means well fitted inhibition curve with a large enough effect in the signal ratio in the repeat runs, not every such curve was filed as active; the % refers to the signal ratio)
Outline: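 PR-UAS-bla HEK293T cells carrying a UAS-driven beta-lactamase reporter were plated in medium with 2% charcoal-stripped FBS and rested 6 hr at 37C. Compounds were added with 1 nM R5020 (final) for 16 hr, then FRET substrate loaded 2 hr at room temperature.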

[20] = target: Androgen receptor (Homo sapiens) (UniProt P10275); assay: qHTS assay to identify small molecule agonists of the androgen receptor (AR) signaling pathway in the presence of an antagonist (AID 1259381; calls by dose curve; further: nearly all actives have a fitted effect of over 15% in size)
Outline: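 MDA-kb2 cells, 3,000/well, rested 5hr at 37C/0% CO2 → nilutamide 3.0uM final or buffer → compounds, 15 conc. → 16hr at 37C → ONE-Glo, 30min RT → luminescence.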
On the % scale 0 is the no-effect control and ±100 the full control effect.

Estrogen receptor beta (Homo sapiens), sequence (Q92731 whole entry, looked up): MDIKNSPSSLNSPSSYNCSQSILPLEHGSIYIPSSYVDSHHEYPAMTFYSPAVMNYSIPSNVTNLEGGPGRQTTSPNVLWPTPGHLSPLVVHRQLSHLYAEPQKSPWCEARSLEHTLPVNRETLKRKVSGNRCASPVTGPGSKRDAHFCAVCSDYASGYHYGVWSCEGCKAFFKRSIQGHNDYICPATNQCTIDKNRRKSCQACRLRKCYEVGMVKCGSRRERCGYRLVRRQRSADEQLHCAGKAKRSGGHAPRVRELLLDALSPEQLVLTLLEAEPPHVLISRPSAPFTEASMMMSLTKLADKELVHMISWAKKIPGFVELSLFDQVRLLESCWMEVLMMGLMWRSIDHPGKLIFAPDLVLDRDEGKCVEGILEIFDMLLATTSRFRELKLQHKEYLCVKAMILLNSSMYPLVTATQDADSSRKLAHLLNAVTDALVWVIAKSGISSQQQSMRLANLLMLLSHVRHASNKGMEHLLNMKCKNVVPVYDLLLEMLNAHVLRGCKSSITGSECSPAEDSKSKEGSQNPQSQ
Thyrotropin receptor (Homo sapiens), sequence (P16473 whole entry, looked up): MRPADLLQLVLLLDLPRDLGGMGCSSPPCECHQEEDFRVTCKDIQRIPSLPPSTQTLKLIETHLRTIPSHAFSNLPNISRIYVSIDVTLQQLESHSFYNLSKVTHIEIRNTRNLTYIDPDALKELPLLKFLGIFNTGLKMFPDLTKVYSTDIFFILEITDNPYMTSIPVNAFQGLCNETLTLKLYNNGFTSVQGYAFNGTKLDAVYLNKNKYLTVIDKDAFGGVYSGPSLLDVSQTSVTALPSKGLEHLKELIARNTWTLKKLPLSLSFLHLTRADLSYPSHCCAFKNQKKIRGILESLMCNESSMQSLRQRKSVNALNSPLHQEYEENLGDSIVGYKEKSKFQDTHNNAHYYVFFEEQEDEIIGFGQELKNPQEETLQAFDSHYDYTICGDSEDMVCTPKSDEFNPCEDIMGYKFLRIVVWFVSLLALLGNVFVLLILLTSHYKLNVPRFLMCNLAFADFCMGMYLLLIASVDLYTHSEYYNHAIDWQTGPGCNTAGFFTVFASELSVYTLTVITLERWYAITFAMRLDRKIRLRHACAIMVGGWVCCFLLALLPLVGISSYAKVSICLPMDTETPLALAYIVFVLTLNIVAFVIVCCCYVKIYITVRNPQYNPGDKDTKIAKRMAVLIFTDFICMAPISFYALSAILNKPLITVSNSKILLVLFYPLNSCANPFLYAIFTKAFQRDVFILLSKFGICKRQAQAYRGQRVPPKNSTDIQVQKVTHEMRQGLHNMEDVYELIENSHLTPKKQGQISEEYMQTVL
Estrogen receptor (Homo sapiens), sequence (P03372 whole entry, looked up): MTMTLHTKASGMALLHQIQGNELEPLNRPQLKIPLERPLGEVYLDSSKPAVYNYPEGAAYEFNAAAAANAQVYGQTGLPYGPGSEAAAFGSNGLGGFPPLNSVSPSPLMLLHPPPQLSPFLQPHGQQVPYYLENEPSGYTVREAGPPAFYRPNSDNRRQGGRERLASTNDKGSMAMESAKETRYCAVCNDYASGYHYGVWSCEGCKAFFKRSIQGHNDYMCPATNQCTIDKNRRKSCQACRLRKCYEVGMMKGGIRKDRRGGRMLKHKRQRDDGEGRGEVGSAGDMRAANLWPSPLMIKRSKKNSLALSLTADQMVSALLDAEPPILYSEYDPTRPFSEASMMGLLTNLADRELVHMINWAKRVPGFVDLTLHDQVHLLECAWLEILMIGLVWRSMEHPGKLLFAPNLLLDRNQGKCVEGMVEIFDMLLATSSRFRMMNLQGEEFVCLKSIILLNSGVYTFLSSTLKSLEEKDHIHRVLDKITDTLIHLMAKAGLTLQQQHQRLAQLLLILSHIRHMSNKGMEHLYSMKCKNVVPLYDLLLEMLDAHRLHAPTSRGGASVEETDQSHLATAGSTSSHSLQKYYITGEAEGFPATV
Progesterone receptor (Homo sapiens), sequence (P06401 whole entry, looked up): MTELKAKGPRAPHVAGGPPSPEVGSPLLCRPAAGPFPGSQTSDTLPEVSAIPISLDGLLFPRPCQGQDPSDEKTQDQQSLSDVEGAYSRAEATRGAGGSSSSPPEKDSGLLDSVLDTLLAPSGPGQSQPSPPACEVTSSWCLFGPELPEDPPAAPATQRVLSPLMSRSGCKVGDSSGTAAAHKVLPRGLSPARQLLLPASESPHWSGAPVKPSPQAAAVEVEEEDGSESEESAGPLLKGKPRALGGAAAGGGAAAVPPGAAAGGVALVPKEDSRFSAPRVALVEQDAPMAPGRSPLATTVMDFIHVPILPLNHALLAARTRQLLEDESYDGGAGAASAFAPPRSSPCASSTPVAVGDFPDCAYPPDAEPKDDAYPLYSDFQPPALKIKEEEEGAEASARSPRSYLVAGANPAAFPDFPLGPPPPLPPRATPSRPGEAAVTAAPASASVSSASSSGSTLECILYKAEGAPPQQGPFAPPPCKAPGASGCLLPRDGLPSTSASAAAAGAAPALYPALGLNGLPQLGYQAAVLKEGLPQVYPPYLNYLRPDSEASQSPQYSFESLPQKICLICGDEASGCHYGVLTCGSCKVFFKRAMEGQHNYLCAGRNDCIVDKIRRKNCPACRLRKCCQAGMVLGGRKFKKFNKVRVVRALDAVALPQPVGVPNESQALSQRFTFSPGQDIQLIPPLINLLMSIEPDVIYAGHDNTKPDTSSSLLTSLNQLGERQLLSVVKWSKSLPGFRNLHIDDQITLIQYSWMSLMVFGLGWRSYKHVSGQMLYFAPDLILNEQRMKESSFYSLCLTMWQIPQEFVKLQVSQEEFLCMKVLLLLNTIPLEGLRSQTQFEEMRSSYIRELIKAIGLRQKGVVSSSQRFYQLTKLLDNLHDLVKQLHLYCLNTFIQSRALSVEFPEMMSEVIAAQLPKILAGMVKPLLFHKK
Androgen receptor (Homo sapiens), sequence (P10275 whole entry, looked up): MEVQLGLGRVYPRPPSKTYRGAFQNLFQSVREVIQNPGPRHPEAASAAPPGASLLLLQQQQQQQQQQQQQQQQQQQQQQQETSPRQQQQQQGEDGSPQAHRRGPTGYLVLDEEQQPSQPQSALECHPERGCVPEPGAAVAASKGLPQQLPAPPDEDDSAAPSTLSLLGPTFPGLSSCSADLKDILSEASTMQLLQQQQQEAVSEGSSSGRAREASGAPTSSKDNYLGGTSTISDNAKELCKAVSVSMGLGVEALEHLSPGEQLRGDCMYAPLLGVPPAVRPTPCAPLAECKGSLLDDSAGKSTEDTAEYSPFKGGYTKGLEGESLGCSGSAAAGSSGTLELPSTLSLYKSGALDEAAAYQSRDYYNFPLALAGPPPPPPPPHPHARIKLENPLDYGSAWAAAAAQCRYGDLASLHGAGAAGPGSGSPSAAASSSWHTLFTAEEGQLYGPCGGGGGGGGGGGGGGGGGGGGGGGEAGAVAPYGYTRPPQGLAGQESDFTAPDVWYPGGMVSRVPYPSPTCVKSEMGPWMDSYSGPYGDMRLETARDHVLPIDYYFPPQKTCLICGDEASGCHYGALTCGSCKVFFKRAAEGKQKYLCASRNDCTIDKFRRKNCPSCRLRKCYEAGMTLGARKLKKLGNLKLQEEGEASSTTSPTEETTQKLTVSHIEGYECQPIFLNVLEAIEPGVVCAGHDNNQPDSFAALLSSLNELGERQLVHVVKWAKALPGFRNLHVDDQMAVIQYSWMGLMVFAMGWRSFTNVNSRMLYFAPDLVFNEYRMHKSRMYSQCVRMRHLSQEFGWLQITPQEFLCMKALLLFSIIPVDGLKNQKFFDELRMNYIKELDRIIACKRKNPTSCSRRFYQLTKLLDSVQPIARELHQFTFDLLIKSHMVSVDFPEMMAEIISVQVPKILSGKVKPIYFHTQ

Cc1cc(O)c2c(c1)C(=O)c1cccc(O)c1C2=O
inactive: Potency [1] | outcome [2] | Potency [3] | Potency [4] | outcome [5] | Potency [6] | outcome [7] | outcome [8] | outcome [9] | Potency [10] | Potency [11] | Potency [12] | outcome [13] | outcome [14]

CC(=O)OC(C)c1ccccc1 (stereo not drawn)
inactive: Potency [1] | Potency [15] | outcome [2] | Potency [4] | outcome [7] | outcome [8] | outcome [9] | outcome [16] | outcome [17] | Potency [18] | Potency [10] | Potency [19] | Potency [11] | Potency [12] | outcome [13] | outcome [14]

COc1ccc(NS(=O)(=O)c2ccc(N)cc2)nn1
inactive: Potency [1] | Potency [15] | outcome [2] | Potency [6] | outcome [8] | outcome [9] | outcome [16] | outcome [17] | Potency [18] | Potency [10] | Potency [19] | Potency [11] | Potency [12] | outcome [13] | outcome [14]

O=C(O)c1ccc(OCCN2CCCCC2)cc1
inactive: Potency [15] | outcome [2] | Potency [3] | Potency [4] | outcome [5] | Potency [6] | outcome [7] | outcome [20] | outcome [8] | outcome [9] | outcome [16] | outcome [17] | Potency [18] | Potency [10] | Potency [19] | Potency [11] | Potency [12] | outcome [13] | outcome [14]

C=CCOCC(O)CCl (stereo not drawn)
inactive: Potency [15] | outcome [2] | Potency [3] | Potency [4] | outcome [5] | Potency [6] | outcome [7] | outcome [20] | outcome [8] | outcome [9] | Potency [10] | Potency [19] | Potency [11] | Potency [12] | outcome [13] | outcome [14]

O=CO
active: Potency [10] 2.51 µM
inactive: viability change, negative = cytotoxic [1] 5.23% [at 8.39 µM] | viability change, negative = cytotoxic [15] 1.7% [at 8.39 µM] | activity change [2] -0.175% [at 8.39 µM] | activity change, negative = cytotoxicity [6] 0.727% [at 8.39 µM] | activity change, negative = cytotoxicity [7] 0.536% [at 8.39 µM] | activity change, negative = cytotoxicity [8] 7.25% [at 8.39 µM] | activity change, negative = cytotoxicity [18] -5.19% [at 8.39 µM] | activity change, negative = inhibition [19] 8.24% [at 8.39 µM] | activity change, negative = cytotoxicity [11] 2.97% [at 8.39 µM] | activity change, negative = cytotoxicity [12] 21.2% [at 8.39 µM] | viability change, negative = cytotoxic [13] -0.889% [at 6.97 µM] | activity change, negative = cytotoxicity [14] 8.49% [at 6.97 µM]

CC(=O)OC(C)(C)Cc1ccccc1
inactive: Potency [1] | Potency [15] | outcome [2] | Potency [6] | outcome [7] | outcome [8] | outcome [16] | outcome [17] | Potency [18] | Potency [10] | Potency [19] | Potency [11] | Potency [12] | outcome [13] | outcome [14]
